# Experimental data from ChEMBL document CHEMBL3433997, “St. Jude Leishmania screening dataset” (2016).
# Target: Glucose transporter (Leishmania mexicana) (UniProt O61059)
# Assay: ST_JUDE_LEISH: Cytotoxicity at 2uM final concentration against transgenic Leishmania Mexicana promastigotes LmGT2 that are glucose transport deficient and complemented with the L. Mexicana glucose transporter 2. Activity is measured by DNA content using SYBR green in vitro
# Assay type: functional
row,SMILES,inhibition [%]
1,CCN1CCN(c2cc(C)c3cc(NC(=O)c4ccc(N(CC)CC)cc4)ccc3n2)CC1,-3.38
2,COc1ccc(C2C(C(=O)OC3CCCC3)=C(C)NC3=C2C(=O)CCC3)cc1Br (stereo not given),0.31
3,CNCc1ccc(-c2cccc(CNCc3ccc(-c4ccccc4)cc3)c2)c(C(=O)OC)c1,2.91
4,CC(C)Oc1cc2c(cc1NS(=O)(=O)c1ccc(-c3ccc(Cl)s3)cc1F)CCN(C)CC2,1.77
5,CCN1C(=O)C(CC(=O)Nc2cccc(Cl)c2)N(Cc2ccc(OC)c(OC)c2)C1=S (stereo not given),0.57
6,Cc1cc(=NN=Cc2cccc(Cl)c2)c2ccc(F)cc2[nH]1,1.04
7,Cc1ccc(Cn2ncc(NC3CCNCC3)c(Cl)c2=O)cc1NC(=O)Nc1ccc(-c2ccccc2)cc1,5.29
8,CCOCCCNc1sc(S(=O)(=O)c2ccccc2)nc1S(=O)(=O)c1ccc(C)cc1,9.56
9,CC(C)CN1CCCN(Cc2cccc(NC(=O)c3ccc(-c4ccccc4)cc3)c2)CC1,-5.07
10,CCCCCCCN(Cc1ccc(OC(C)(C)C(=O)OCC)cc1)C(=O)Nc1ccccc1OC(F)(F)F,1.43
11,CC(C)C[C@@H](NC(=O)OC(C)(C)C)C(=O)Nc1ccc(Cc2ccc(NC(=O)[C@@H](CC(C)C)NC(=O)OC(C)(C)C)cc2)cc1,0.63
12,COc1ccc(CNC(=O)NC2CCN(c3ccnc(Nc4cc(OC)c(OC)c(OC)c4)n3)C2)cc1 (stereo not given),-1.15
13,CC[C@@H]([C@@H](Cc1cc2ccccc2s1)C(=O)N[C@@H](CCCCNC(=O)OCc1ccccc1)C(=O)Nc1ccccn1)N(O)C=O,3.75
14,CNC(=N)c1ccc(NC(=O)c2ccc(C(=O)Nc3ccc(C(=N)NC)cc3)cc2)cc1,1.84
15,CC1(C)NC(N)=NC(=N)N1OCCSCc1cc(Cl)sc1Cl,2.82
16,CC(C)(C)c1ccc2[nH]c(-c3ccc(/C=C/C(=O)NCc4ccc(Cl)c(Cl)c4)cc3)nc2c1,1.89
17,COc1c(OC)c(OC)c2ccccc2c1CNCCCCCCNCc1c(OC)c(OC)c(OC)c2ccccc12,0.02
18,CCC(C)c1ccc(Nc2nc(C)cc(N(CC)CCCN3CCCCC3)n2)cc1 (stereo not given),1.67
19,COc1cc(C(=O)Nc2cccc(-c3nc4ccccc4[nH]3)c2)ccc1OC(C)=O,0.31
20,C=C[C@H]1CN(CCCCCCC)CC[C@H]1CC(O)Cc1ccnc2cc(O)c(OC)cc12 (stereo not given in full),0.32

row,SMILES,inhibition [%]
1,CCOC(=O)c1c(NC(=O)c2ccccc2)sc2c(O)c(CN(CC)CC)ccc12,2.36
2,Cc1cc(N2CCCC2)nc(Nc2ccc(NC(=O)Nc3ccccc3)cc2)n1,3.63
3,Cc1cc(N(C)C)nc(Nc2ccc(NC(=O)c3ccccc3C)cc2)n1,5.05
4,COc1ccc(CCn2c(C3CCCCC3)nc3oc4ccccc4c(=O)c3c2=O)cc1,-0.12
5,CCCC(C)N(Cc1ccc(C(C)(C)C)cc1)C(=O)c1ccc(OC)cc1 (stereo not given),7.03
6,CCCC(CNCc1cccc(OC(F)(F)F)c1)CNc1cc(=O)c2ccccc2[nH]1 (stereo not given),2.94
7,Cc1cccc2nc(-c3cccc(-c4cccc(NC(=O)Nc5cccc(C#N)c5)c4)c3)[nH]c12,10.3
8,CCSc1ccccc1COc1c(C)nc(N)nc1N,2.41
9,O=C(Nc1ccc2c(c1)OCO2)NC1CCN(c2ccnc(NCc3ccc(F)cc3)n2)CC1,0.61
10,O=C(NCc1cccc(C(F)(F)F)c1)c1ccc(CNC(=O)c2ccc(O)c(-c3ccc(Cl)c(Cl)c3)c2)cc1,3.47
11,O=C(/C=C/c1ccc(Cl)c(Cl)c1)NCCCCCN1CCC(NC(=O)c2ccc(F)cc2F)CC1,-1.5
12,COc1cc(NC(=O)N2CCc3ccc(OCCC4CCCN4C)cc32)cc(C(F)(F)F)c1 (stereo not given),-0.48
13,c1ccc(CCNc2ccnc(Nc3ccc4[nH]nnc4c3)n2)cc1,10.8
14,CC(c1cccc(S(=O)(=O)NCc2ccc(Cl)cc2Cl)c1)N1CCC(N2CCCCC2)CC1 (stereo not given),3.71
15,O=[N+]([O-])c1cccc(C=NNc2nc(=Nc3ccccc3)[nH]c(=Nc3ccccc3)[nH]2)c1,-0.18
16,Cc1nc(C)c(C2CCC(c3ccc(Cl)cc3)CC2)c(O)c1Cl (stereo not given),-0.48
17,Cc1cc2nc(-c3ccc(C(=O)NCc4cccc(C(F)(F)F)c4)cc3)[nH]c2cc1C,-2.9
18,CCCCCN1CCCC(CNS(=O)(=O)c2ccc(C(=O)Nc3ccc(C(F)(F)F)cc3)cc2)C1 (stereo not given),-0.42
19,Oc1cc2c(cc1CN1CCN(Cc3ccccc3F)CC1)CCC2,2.62
20,CN1CCN(c2ccnc3cc4c(cc23)N(C(=O)Nc2ccc3c(c2)CCCC3=O)CC4)CC1,0.75
